PubChem BioAssay
Where “and” joins values, the source holds several entries; their conditions need not be identical. Equal values may be shown once. For some assays here: Entries with a potency or affinity are not part of this list. The list shows a part of the results. Calls of active or inactive are those of the source. Unless noted, no rule for the calls is given here.

Tests used:
[1] = biological target: GTPase HRas (Homo sapiens) (UniProt P01112); experiment: inhibitors of GTP binding to wildtype Ras, dose response, biochemical, multiplex bead flow cytometry (AID 1335;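 active = fitted half-maximal concentration within 10 nM to 100 µM, steepness 0.5 to 2, significant signal drop, low assay interference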); conditions: bead-based flow cytometry, Bodipy-GTP binding to GST-Ras; at 100 µM (top of the series) unless noted
GTPase HRas (Homo sapiens), sequence (P01112 whole entry, looked up): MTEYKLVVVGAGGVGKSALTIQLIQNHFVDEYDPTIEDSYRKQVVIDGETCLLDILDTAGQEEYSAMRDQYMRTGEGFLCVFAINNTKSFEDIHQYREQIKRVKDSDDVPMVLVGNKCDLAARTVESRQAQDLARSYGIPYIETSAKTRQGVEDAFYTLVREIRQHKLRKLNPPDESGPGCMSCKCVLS

[2] = biological target: GTPase HRas (Homo sapiens) (UniProt P01112); experiment: activated Ras mutant GTP binding inhibitors, dose response, biochemical, multiplex bead flow cytometry (AID 1341;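 active = dose-response curve with midpoint inside the tested range, moderate steepness, significant amplitude and little compound fluorescence or bead-attachment interference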;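 also: GST-tagged constitutively activated Ras mutant immobilized on beads and multiplexed with other GTPases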)
[3] = biological target: Ras-related C3 botulinum toxin substrate 1 (Homo sapiens) (UniProt P63000); experiment: wildtype Rac1 GTP binding inhibitors, dose response, biochemical, multiplex bead flow cytometry (AID 1340;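 active = dose curve with midpoint inside tested range, moderate steepness, plateau gap beyond fit error, low compound glow and bead-link interference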); conditions: GST-Rac1 beads, Bodipy-FL-GTP binding; at 100 µM (top of the series) unless noted
[4] = tested on: Ras-related protein Rab-7a (dog), GTP binding; experiment: Rab7 GTP binding inhibitors, potency, dose response, biochemical, wildtype, multiplex bead flow cytometry (AID 1336)
[5] = biological target: Cell division control protein 42 homolog (Homo sapiens) (UniProt P60953); experiment: wildtype Cdc42 GTP-binding inhibitors, dose response, biochemical, multiplex bead flow cytometry, Bodipy-FL-GTP (AID 1334;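 active = fitted half-maximal concentration within the tested range, moderate curve steepness, significant signal drop, and little compound fluorescence or bead-linkage interference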); conditions: bead-based flow cytometry, Bodipy-FL-GTP binding to GST-Cdc42; at 100 µM (top of the series) unless noted
Cell division control protein 42 homolog (Homo sapiens), sequence (P60953 whole entry, looked up): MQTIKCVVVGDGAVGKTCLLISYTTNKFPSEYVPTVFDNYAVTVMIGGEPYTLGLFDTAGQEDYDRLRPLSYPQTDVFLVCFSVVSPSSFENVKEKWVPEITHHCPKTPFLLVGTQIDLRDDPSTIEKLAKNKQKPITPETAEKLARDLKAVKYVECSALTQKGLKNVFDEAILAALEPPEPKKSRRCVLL

[6] = biological target: Regulator of G-protein signaling 16 (Homo sapiens) (UniProt O15492); experiment: modulators of RGS–Galpha-o binding, primary screen, biochemical, multiplexed beads, flow cytometry, RGS4/7/8/16/19 (AID 1504); conditions: multiplexed bead flow cytometry, measured here: RGS16 interaction, at 10 µM;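 also: fluorescently labeled Galpha-o bound to GDP with aluminium fluoride binding biotinylated RGS beads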
[7] = biological target: Regulator of G-protein signaling 19 (Homo sapiens) (UniProt P49795); experiment: as above; conditions: multiplexed bead flow cytometry, measured here: RGS19 interaction, at 10 µM
[8] = biological target: Regulator of G-protein signaling 4 (Homo sapiens) + Guanine nucleotide-binding protein G(o) subunit alpha (Homo sapiens) (UniProt P49798+P09471); experiment: as above; conditions: multiplexed bead flow cytometry, at 10 µM
Regulator of G-protein signaling 4 (Homo sapiens) + Guanine nucleotide-binding protein G(o) subunit alpha (Homo sapiens), sequence (P09471 whole entry, looked up): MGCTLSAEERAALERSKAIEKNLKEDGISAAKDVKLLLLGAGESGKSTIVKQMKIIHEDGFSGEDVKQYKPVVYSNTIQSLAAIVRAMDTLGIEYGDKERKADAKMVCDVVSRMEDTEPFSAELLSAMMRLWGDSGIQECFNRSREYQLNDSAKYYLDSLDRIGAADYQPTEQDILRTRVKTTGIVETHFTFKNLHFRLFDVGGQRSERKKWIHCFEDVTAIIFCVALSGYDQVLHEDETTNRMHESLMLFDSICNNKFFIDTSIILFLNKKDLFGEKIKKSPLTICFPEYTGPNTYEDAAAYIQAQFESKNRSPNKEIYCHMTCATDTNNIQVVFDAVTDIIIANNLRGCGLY
Regulator of G-protein signaling 4 (Homo sapiens) + Guanine nucleotide-binding protein G(o) subunit alpha (Homo sapiens), sequence (P49798 whole entry, looked up): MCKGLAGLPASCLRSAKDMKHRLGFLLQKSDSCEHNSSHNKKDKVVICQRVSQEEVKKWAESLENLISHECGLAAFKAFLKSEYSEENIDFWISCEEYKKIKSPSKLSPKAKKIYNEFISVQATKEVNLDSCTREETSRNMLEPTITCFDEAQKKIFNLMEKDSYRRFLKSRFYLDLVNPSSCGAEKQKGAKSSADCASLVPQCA

[9] = biological target: Regulator of G-protein signaling 7 (Homo sapiens) (UniProt P49802); experiment: as above; conditions: multiplexed bead flow cytometry, measured here: RGS7 interaction, at 10 µM
[10] = biological target: Regulator of G-protein signaling 8 (Homo sapiens) (UniProt P57771); experiment: as above; conditions: multiplexed bead flow cytometry, measured here: RGS8 interaction, at 10 µM
[11] = disruption of biotin probe capture by avidin, counter-screen for RGS protein interaction modulators, biochemical, flow cytometry, bead-based (AID 1783;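 active = inhibition above 50%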;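 as to inhibition: median green fluorescence of gated singlet beads compared with DMSO control wells; 0% = DMSO wells and 100% = complete loss of bead fluorescence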); conditions: streptavidin beads, fluorescein-biotin binding; at 10 µM, stronger effect = higher value
[12] = biological target: Guanine nucleotide-binding protein G(o) subunit alpha (Homo sapiens) (UniProt P09471); experiment: RGS8-Galphao binding modulators, confirmation, biochemical, multiplexed bead flow cytometry, single concentration (AID 1836; in the data active = binding response below about 72% or above about 130%; inactive = in between;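 also: Galphao activated as GDP AlF4 complex before binding bead RGS8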); conditions: bead-based flow cytometry RGS8-Galphao binding, fluorescence; at 10 µM; actives lie on both sides
Guanine nucleotide-binding protein G(o) subunit alpha (Homo sapiens), sequence (P09471 whole entry, looked up): as the sequence (P09471 whole entry, looked up) above

[13] = biological target: Guanine nucleotide-binding protein G(o) subunit alpha (Homo sapiens) (UniProt P09471); experiment: RGS7-Galphao binding modulators, confirmation, biochemical, multiplexed bead flow cytometry, single concentration (AID 1837; in the data active = response below about 75% or above about 130%; inactive = in between;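 also: fluorescent Galphao activated with GDP and aluminum fluoride binding bead-coupled RGS7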); conditions: bead-based flow cytometry RGS7-Galphao binding; at 10 µM; actives lie on both sides
[14] = biological target: Regulator of G-protein signaling 16 (Homo sapiens) + Guanine nucleotide-binding protein G(o) subunit alpha (Homo sapiens) (UniProt O15492+P09471); experiment: modulators of RGS16-Galphao protein binding, confirmation, biochemical, single concentration, multiplexed bead flow cytometry (AID 1838; in the data active = response below about 74% or above about 130%; inactive = in between;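 also: Galphao activated as the GDP aluminium fluoride complex binding bead-coupled RGS16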); conditions: bead-based flow cytometry, at 10 µM, actives lie on both sides
Regulator of G-protein signaling 16 (Homo sapiens) + Guanine nucleotide-binding protein G(o) subunit alpha (Homo sapiens), sequence (O15492 whole entry, looked up): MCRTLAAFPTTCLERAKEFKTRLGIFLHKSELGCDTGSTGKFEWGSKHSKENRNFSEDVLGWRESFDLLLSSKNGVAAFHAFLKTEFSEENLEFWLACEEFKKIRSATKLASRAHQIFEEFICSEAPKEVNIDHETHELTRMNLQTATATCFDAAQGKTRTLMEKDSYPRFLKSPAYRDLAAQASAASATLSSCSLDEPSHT
Regulator of G-protein signaling 16 (Homo sapiens) + Guanine nucleotide-binding protein G(o) subunit alpha (Homo sapiens), sequence (P09471 whole entry, looked up): as the sequence (P09471 whole entry, looked up) above

[15] = biological target: Guanine nucleotide-binding protein G(o) subunit alpha (Homo sapiens) (UniProt P09471); experiment: modulators of RGS4-Galphao protein binding, confirmation, biochemical, single concentration, multiplexed bead flow cytometry (AID 1840; in the data active = binding response below about 74% or above about 130%; inactive = in between); conditions: at 10 µM, actives lie on both sides
[16] = biological target: Guanine nucleotide-binding protein G(o) subunit alpha (Homo sapiens) + Regulator of G-protein signaling 19 (Homo sapiens) (UniProt P09471+P49795); experiment: regulators of RGS19-Galphao binding, confirmation, biochemical, single point, multiplexed bead flow cytometry (AID 1841; in the data active = response below about 50% or above about 160%; inactive = in between;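 also: 100% = no compound control and 0% = blank background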); conditions: bead-based flow cytometry RGS19-Galphao binding; at 10 µM; actives lie on both sides
Guanine nucleotide-binding protein G(o) subunit alpha (Homo sapiens) + Regulator of G-protein signaling 19 (Homo sapiens), sequence (P09471 whole entry, looked up): as above
Guanine nucleotide-binding protein G(o) subunit alpha (Homo sapiens) + Regulator of G-protein signaling 19 (Homo sapiens), sequence (P49795 whole entry, looked up): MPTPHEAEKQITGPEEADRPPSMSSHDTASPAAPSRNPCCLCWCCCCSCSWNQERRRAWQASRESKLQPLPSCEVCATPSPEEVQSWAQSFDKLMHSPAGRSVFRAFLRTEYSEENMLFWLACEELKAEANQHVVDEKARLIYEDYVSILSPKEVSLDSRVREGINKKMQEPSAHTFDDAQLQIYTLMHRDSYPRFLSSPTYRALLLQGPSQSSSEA

Structure (SMILES): N#Cc1c(-c2ccccc2)nc(SCC(=O)Nc2ccccc2)[nH]c1=O
- GTP binding, percent of control [1]: 47.2%

Structure (SMILES): CC(C)C(NCc1c(Cl)cccc1Cl)C(=O)O (stereo not given)
- GTP binding, percent of control [1]: 81.2%
- outcome [2]: inactive

Structure (SMILES): CCOC(=O)c1c(NC(=O)N/N=C/c2ccccc2OCC)sc(C(C)=O)c1C
- GTP binding signal, raw median fluorescence (lower = inhibition) (MCF (arbitrary fluorescence units)) [3]: 238

Structure (SMILES): O=C(O)c1ccccc1Sc1ncnc2sc3c(c12)CCC3
- GTP binding, percent of control [1]: 118%
- outcome [2]: inactive

Structure (SMILES): O=C(O)c1ccccc1NCCc1ccc(Cl)cc1
- GTP binding, percent of control [1]: 87%
- outcome [2]: inactive

Structure (SMILES): COc1ccc(C2CC(c3ccccc3)=NN2c2ccc(S(N)(=O)=O)cc2)cc1 (stereo not given)
- GTP binding, percent of control [1]: 84.1%
- outcome [4]: inactive
- GTP binding signal, raw median fluorescence (lower = inhibition) (MCF (arbitrary fluorescence units)) [3]: 260 and 239
- outcome [2]: inactive

Structure (SMILES): Cc1ccc(C)c(OCCn2cc(C(=O)O)c3ccccc32)c1
- fluorescence, percent of control (lower = inhibition) [5]: 47.5%
- GTP binding, percent of control [1]: 91.6%
- outcome [4]: inactive
- GTP binding signal, raw median fluorescence (lower = inhibition) (MCF (arbitrary fluorescence units)) [3]: 304
- outcome [2]: inactive

Structure (SMILES): CCOc1ccc(/C=C2\SC(N3CCc4ccccc4C3)=NC2=O)cc1
- GTP binding, percent of control [1]: 59.8%
- outcome [2]: inactive

Structure (SMILES): CC1CCN(c2ncccc2C(=O)O)CC1
- GTP binding signal, raw median fluorescence (lower = inhibition) (MCF (arbitrary fluorescence units)) [3]: 407

Structure (SMILES): O=C(NCc1ccc2c(c1)OCO2)c1ccc(CSCc2cccc(Cl)c2)o1
- fluorescence, percent of control (lower = inhibition) [5]: 31%
- GTP binding, percent of control [1]: 76.4%
- outcome [4]: inactive
- GTP binding signal, raw median fluorescence (lower = inhibition) (MCF (arbitrary fluorescence units)) [3]: 266
- outcome [2]: inactive

Structure (SMILES): CC(C)(C)NC(=O)c1cccc(NC(=O)Cc2ccc(Br)cc2)c1
- RGS16–Galpha-o binding response [6]: -3.28%
- RGS19–Galpha-o binding response [7]: 121%
- RGS4–Galpha-o binding response [8]: 79.3% (active)
- RGS7–Galpha-o binding response [9]: 76.6%
- RGS8–Galpha-o binding response [10]: 70.2%
- inhibition [11]: 1% (inactive)
- binding response (% of control) [12]: 103% (inactive)
- response (percent of control binding) [13]: 100% (inactive)
- response (% of control binding) [14]: 99.4% (inactive)
- binding response (% of control) [15]: 100% (inactive)
- response (percent of control binding) [16]: 115% (inactive)

Structure (SMILES): Oc1ccc(-c2onc3ccc(Cl)cc23)cc1
- RGS16–Galpha-o binding response [6]: 415%
- RGS19–Galpha-o binding response [7]: 108%
- RGS4–Galpha-o binding response [8]: 118% (active)
- RGS7–Galpha-o binding response [9]: 110%
- RGS8–Galpha-o binding response [10]: 144%
- inhibition [11]: 0% (inactive)
- binding response (% of control) [12]: 92.4% (inactive)
- response (percent of control binding) [13]: 89.7% (inactive)
- response (% of control binding) [14]: 91.4% (inactive)
- binding response (% of control) [15]: 89% (inactive)
- response (percent of control binding) [16]: 79.4% (inactive)

Structure (SMILES): O=C(Nc1ccc(-n2ccnc2P(=O)(O)c2ccccc2)cc1)c1ccccc1Br
- RGS16–Galpha-o binding response [6]: 143%
- RGS19–Galpha-o binding response [7]: 394%
- RGS4–Galpha-o binding response [8]: 138% (active)
- RGS7–Galpha-o binding response [9]: 152%
- RGS8–Galpha-o binding response [10]: 105%
- outcome [11]: inactive
- binding response (% of control) [12]: 114% (inactive)
- response (percent of control binding) [13]: 135% [activator] (active)
- response (% of control binding) [14]: 118% (inactive)
- binding response (% of control) [15]: 129% [activator] (active)
- response (percent of control binding) [16]: 139% (inactive)

Structure (SMILES): CCCC(=O)N=c1sc2cccc(F)c2n1C
- RGS16–Galpha-o binding response [6]: 76.5%
- RGS19–Galpha-o binding response [7]: 14800%
- RGS4–Galpha-o binding response [8]: 58.4% (active)
- RGS7–Galpha-o binding response [9]: 18%
- RGS8–Galpha-o binding response [10]: 37.2%

Structure (SMILES): Cc1ccc(OCC(O)CN2CCN(CC(O)COc3ccc(C)cc3Cl)CC2)c(Cl)c1 (stereo not given)
- RGS16–Galpha-o binding response [6]: 367%
- RGS19–Galpha-o binding response [7]: 114%
- RGS4–Galpha-o binding response [8]: 139% (active)
- RGS7–Galpha-o binding response [9]: 127%
- RGS8–Galpha-o binding response [10]: 165%

Structure (SMILES): O=C(/C=C/c1ccco1)Nc1ccc(-c2nc3ccccc3[nH]2)cc1
- GTP binding signal, raw median fluorescence (lower = inhibition) (MCF (arbitrary fluorescence units)) [3]: 273

Structure (SMILES): O=C(Nc1ccccc1)c1cc2ccccc2[nH]1
- RGS16–Galpha-o binding response [6]: 13.8%
- RGS19–Galpha-o binding response [7]: -785%
- RGS4–Galpha-o binding response [8]: 90.3% (active)
- RGS7–Galpha-o binding response [9]: 89.9%
- RGS8–Galpha-o binding response [10]: 67.8%
- inhibition [11]: 0.6% (inactive)
- binding response (% of control) [12]: 105% (inactive)
- response (percent of control binding) [13]: 103% (inactive)
- response (% of control binding) [14]: 106% (inactive)
- binding response (% of control) [15]: 106% (inactive)
- response (percent of control binding) [16]: 99.5% (inactive)
